Bioassay records (PubChem)
Pf growth 48h – P. falciparum growth inhibition at 48 hours (one generation); P. falciparum luciferase growth in erythrocytes, 48 h; Potency, µM (series often up to 28.7 µM), inactives show top-dose activity change, negative = inhibition, most hits filed as inhibitors; actives 5.9% (n = 310,000); AID 504832; note: potency is the fitted concentration of half-maximal effect; % is set by controls: 0 for no effect and ±100 for the full control effect
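Compounds are pin-transferred into medium, infected erythrocytes (2% hematocrit, 0.1% parasitemia final) are added, and plates sit one parasite generation at 37 C in 5% CO2. Detection reagent is then added and luminescence measured.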
Pf growth 96h – inhibits malaria parasite growth, 96 h; Potency, µM (top dose mostly 28.7 µM), without a hit: top-dose activity change, negative = inhibition, usual class: inhibitors; actives 6.9% (n = 320,000); P. falciparum luciferase reporter growth, 96 h; AID 504834; note: potency is the fitted concentration of half-maximal effect; % is set by controls: 0 for no effect and ±100 for the full control effect
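Compounds incubated with erythrocytes infected by luciferase-expressing P. falciparum (2% hematocrit, 0.05% parasitemia final) for 96 hours, 37 C in 5% CO2. Growth inhibition scored as decreased luciferase luminescence.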
HCMV antiviral – inhibitors of human cytomegalovirus. actives 4.5% (n = 410,000). activity change, negative = inhibition, % at 57.5 µM. HFF cells, HCMV-luciferase reporter, 72 h; active compounds read low; in the data active = activity change below about -60%; inconclusive = no clear call, values can overlap the other calls; inactive = above about -39%; note: % is set by controls: 0 for no effect and ±100 for the full control effect
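Two compound doses tested in HFFs infected with HCMV-luciferase, MOI 1 PFU/cell, 72 h at 37C. Lysate luminescence read with OneGlo; data normalized against buffer-only and 10uM Salinomycin inhibitor controls.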
Cycloheximide cs – counter-screen hit for Shiga toxin inhibitors, cycloheximide | cell reporter, cycloheximide protein synthesis inhibition counterscreen | max response, % | actives 12% (n = 300,000) | AID 2314; in the data active = max response mostly above about 13%, no sharp cut-off; inactive = mostly below about 14%; note: read at 38.3 µM for the half of the compounds with a filed dose; 0% is about no effect
Shiga toxin inh – blocks Shiga toxin action in Vero cells. actives 9.2% (n = 290,000). AID 2315. Vero cells, Shiga toxin protein synthesis inhibition reporter. inhibition, % at 38.7 µM; in the data active = inhibition mostly above about 28%, no sharp cut-off; inactive = mostly below about 43%; note: 0% is about no effect
Numbers without * were called inactive; ? = inconclusive; . = no result given; + = active, no number. Hits are enriched below; roughly 20% of the tested compounds scored in any of these assays. Unless noted, calls come from the whole dose curve; as a rule, active = well fitted inhibition curve with a large enough effect; inconclusive = small, poorly fitted or top-dose-only effect, or another doubt; inactive = no such curve, though single readings can be large or run the other way.

SMILES | Pf growth 48h | Pf growth 96h | HCMV antiviral | Cycloheximide cs | Shiga toxin inh
COCCN1Cc2cccc(C(=O)Nc3ccc(C(=O)OC)cc3)c2C1=O | . | . | -8 | . | .
COc1ccc(C(=O)c2oc3ccccc3c2N)cc1 | 75% | . | -67* | 93* | +
CCOC(=O)c1cnc(-n2nc(C)cc2C)nc1Nc1cccc(C(=O)O)c1 | 0% | ? | -30 | 5 | 61
O=C(Cc1ccccc1)Nc1ccc(N2CCCC2)cc1 | . | 53% | -30 | 15 | 30
c1ccc2c(c1)CCN(c1nc3cc4c(cc3s1)OCCO4)C2 | 19% | . | -90* | 34* | 15
Cc1cccc2c1-c1sc(C(=O)Nc3cccc([N+](=O)[O-])c3C)cc1CO2 | -5% | 0.74µM* | -14 | 0 | 6
CC(=O)c1cnc2nc(SCc3cccc(C)c3)nn2c1C | 159% | 175% | 20 | 9.4* | 9
Cc1cc(C)n(-c2nc(NC(C)C)nc(NC(C)C)n2)n1 | 3.7µM* | 5% | 11 | -4 | -21
COc1ccc(CN(C(C)=O)c2ccccc2C(=O)O)cc1 | 7% | 20% | -22 | 2 | -10
O=C(NCCc1cccs1)C1CC(c2cccc(F)c2)=NO1 (centres undefined) | ? | 1.7µM* | -12 | 5 | 5
O=C(O)c1ccc(N/N=C/c2cc3c(cc2[N+](=O)[O-])OCO3)cc1 | 395% | 74% | ? | 17 | 42*
CCOc1ccc(-c2nc3c(c(SCC(=O)N4CCCCC4)n2)Cc2ccccc2O3)cc1 | . | . | -2 | . | .
Cc1ccc(-c2cn(CCN)c(-c3ccc(Cl)nc3)n2)cc1 | 10µM* | -5% | -8 | . | .
O=C1N(CCCN2C(=O)C3(OCCO3)c3ccccc32)c2ccccc2C12OCCO2 | ? | 8.3µM* | 22 | -3 | -6
CC(C)(C)C(=O)/C(C#N)=c1\s/c(=C\c2ccncc2)c(=O)n1CCCN1CCOCC1 | -12% | 7% | . | -4 | -12
Cc1c(C(=O)N2CCN(C3CCS(=O)(=O)C3)CC2)oc2c(F)cccc12 (centres undefined) | 14% | ? | 28 | . | .
CCOC(=O)c1ccccc1NC(=O)Cc1c(C(=O)O)c(C)cn1C | . | . | -2 | . | .
O=S(=O)(c1ccccc1)n1nc(-c2ccco2)nc1NCc1ccccc1 | . | . | 17 | . | .
O=C(NCc1ccccc1Br)c1ccc2nc(N3CCCCC3)sc2c1 | . | . | 31 | . | .
CCc1cccc(Nc2cc(C)nc3nc(C)nn23)c1 | 5.2µM* | 8.3µM* | -2 | -1 | 17
COc1cc(NC(=O)CSc2nc3[nH]ncc3c(=O)n2-c2ccccc2C)cc(OC)c1OC | 10µM* | 6% | 46 | -5 | -17
COc1ccc(NC(=O)CN2CCCCC2)c([N+](=O)[O-])c1 | 67% | 112% | -27 | 30* | 56*
COc1cccc(-n2nnnc2SCC(=O)NC2CCCCC2)c1 | 14% | 29% | -25 | 34* | 36
O=C(NCC1CC1)Nc1ccc(Cl)cc1 | 34% | 65% | -95* | 32* | 70*
Cc1ccc(S(=O)(=O)CCC(=O)Nc2ccc3c(c2)OCO3)cc1 | -6% | -24% | -6 | 6 | 1
SMILES | Pf growth 48h | Pf growth 96h | HCMV antiviral | Cycloheximide cs | Shiga toxin inh
CC(C)(C)c1cc(C(=O)Nc2ccccc2)ccn1 | 33% | 0% | 19 | 25* | 20
COCCC(=O)N1CCC(Oc2ccc(C(=O)N(C)C(C)c3ccon3)cc2)CC1 (centres undefined) | 7% | ? | 1 | -2 | 16
CCOC(=O)C1(C)C=C(Nc2ccc(C(N)=O)cc2)C(=O)N1c1ccccc1 (centres undefined) | . | . | 60 | . | .
CC(C)CC(=O)Nc1ccc(-c2nc3ccccc3c(=O)o2)cc1 | 12% | 7% | -20 | -3 | -4
O=c1cc(N2CCOCC2)cnn1-c1ccccc1 | 118% | 155% | 68 | 40* | 73*
Cc1nc(Nc2ccc(Cl)c(Cl)c2)sc1C(=O)Nc1ccccc1 | ? | ? | -89* | 25* | -28
COc1ccc(-c2cn[nH]c2-c2ccc(OCc3ccccc3)cc2O)cc1 | ? | ? | -71* | -4 | -2
CC(C)c1nnc(NC(=O)c2nc(S(=O)(=O)Cc3ccccc3F)ncc2Cl)s1 | 18% | 92% | -111* | 56* | 106*
COc1ccccc1CC(=O)Nc1ccc2[nH]ncc2c1 | 10µM* | -5% | -16 | -2 | -22
COc1cc(NC(=O)c2cc(-c3ccccc3Cl)on2)cc(OC)c1OC | 0% | 12µM* | -21 | 1 | -5
C[C@@H]1CN([C@@H](C)CO)C(=O)CCCn2nncc2CO[C@@H]1CN(C)C(=O)C1CCCCC1 | . | . | 17 | . | .
O=c1c2cc(-c3ccccc3)sc2ncn1/N=C/c1ccco1 | 131% | 31% | 59 | 37* | 83
COc1cccc(CNC(=O)C(=O)NCC(c2cccs2)S(=O)(=O)c2cccs2)c1 (centres undefined) | . | . | -11 | . | .
CCN1CCN(c2cc(C)c3cc(NC(=O)c4ccc(C)c(C)c4)ccc3n2)CC1 | 2.1µM* | ? | -17 | 0 | -8
CCOc1ccc(C(C)=O)cc1CN1C(=O)NC2(CCCCCCC2)C1=O | 12µM* | ? | 23 | -1 | -17
COCCNC(=O)C1CCCN(Cc2cccc(C#N)c2)CC1 (centres undefined) | . | . | -61* | . | .
C/C(Cl)=C/Cn1c(SCc2ccc(Cl)cc2)nc2c1c(=O)[nH]c(=O)n2C | ? | . | 30 | -4 | -4
COc1ccc(-c2nnc3n2N=C(c2ccccc2OC)CS3)cc1OC | . | . | . | -2 | -3
CC(=O)c1cccc(Nc2nc(N3CCOCC3)nc(N3CCOCC3)n2)c1 | -4% | ? | 71 | -11 | -2
COc1ccc(CC2(CO)CCN(S(=O)(=O)c3c(C)nn(C)c3Cl)CC2)cc1 | -8% | -1% | 107 | -1 | 3
CCc1nc(N)nc(N)c1-c1ccc(Cl)c([N+](=O)[O-])c1 | . | . | -99* | . | .
CCN1CCN(S(=O)(=O)c2ccc(Cl)c(C(=O)N(CC)Cc3ccccc3)c2)CC1 | ? | -1% | -18 | . | .
O=C(CN(c1cc(C(F)(F)F)ccc1Cl)S(=O)(=O)c1ccccc1)NCCc1ccccc1 | . | . | -70* | . | .
CCN(CCCNC(=O)CCn1c(=S)[nH]c2cc3c(cc2c1=O)OCO3)c1cccc(C)c1 | -3% | ? | -4 | 1 | -2
Cc1cccc(Nc2nc(N)nc(CN3CCN(Cc4ccc5c(c4)OCO5)CC3)n2)c1 | ? | 13µM* | -24 | -4 | 14
COc1ccc(/C=C/C(=O)N2CCN(S(=O)(=O)c3ccccc3Br)CC2)cc1OC | . | . | 5 | . | .
Cc1cccn2c(=O)c(C=C(C#N)C#N)c(N3CCN(c4cccc(Cl)c4)CC3)nc12 | 7.4µM* | ? | -23 | -3 | -3
O=C(c1ccc(-c2cc(Cl)ccc2Cl)o1)N1CCOCC1 | 52% | ? | -24 | 16* | 38
COc1ccc(-c2nnc3n2N=C(c2cc(OC)ccc2OC)CS3)c(OC)c1 | . | . | . | 5 | -7
